Drawing on PubChem BioAssay (EPA / NIEHS), this text covers outcome and AC50 for 22 molecules.

Results filed as inconclusive are left out. Some structures have more than one record in an assay (separate samples or runs), and their calls can disagree. Active and inactive are the calls of the source. How the source made its calls, unless noted: active means hit-call score of the fitted dose curve at least 0.9, where 1 is the maximum; inconclusive means response in the unintended direction; inactive means score below 0.9.

Assay [1] addresses Steroid hormone receptor ERR1 (Homo sapiens) (UniProt P11474). The assay can be described thus: ATG_ERRa_TRANS: Attagene TRANS-FACTORIAL HepG2 Assay for human Estrogen-Related Receptor alpha (ERRa) (AID 2282971). The conditions noted are these: HepG2 Attagene TRANS reporter, ERRa transactivation. Summed up: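 Transfected HepG2, 24 h dosing, ERRa-Gal4 chimera driving GAL4-UAS reporter. Readout: reporter mRNA via RT-PCR plus capillary electrophoresis (fluorescence). Positive direction vs DMSO control.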

The nature of assay [2]: CCTE_Harrill_HTTr_CellCount_MCF7: CCTE's Cell Proliferation Assessment for the High-Throughput Transcriptomics (HTTr) Platform, Harrill Lab (AID 2284012).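 Further: count of Hoechst-stained nuclei per well by high-content imaging in MCF-7 cells; cells exposed to compound for six hours; intended direction is loss of nuclei count meaning fewer cells.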 The method in brief:
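For this full-screen endpoint, MCF-7 cultures received eight compound dilutions for six hours. Well nuclei counts from Hoechst imaging were analyzed relative to DMSO.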

Read-out in assay [3]: Pselectin, SELP (gene 6403)
The assay can be described thus: BSK_4H_Pselectin: BioMAP Diversity Plus: 4H Assay for Pselectin Biomarker Activity (AID 2283026; active means hit-call score of the fitted dose curve at least 0.9, where 1 is the maximum; inactive means score below 0.9). The conditions noted are these: primary human endothelial cells (HUVEC); actives raise or lower the signal. Summed up: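 Bidirectional fits against DMSO gave the endpoint. Cells: primary human umbilical vein endothelium, chemical-treated for 24 h before ELISA detection of P-selectin.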

Read-out in assay [4]: Macrophage colony-stimulating factor (MCSF), CSF1 (gene 1435)
As to the kind of experiment: BSK_CASM3C_MCSF: BioMAP Diversity Plus: CASM3C Assay for Macrophage colony-stimulating factor (MCSF) Biomarker Activity (AID 2283044; active means hit-call score of the fitted dose curve at least 0.9, where 1 is the maximum; inactive means score below 0.9;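 further: M-CSF protein amount quantified by ELISA after 24 h exposure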). The conditions noted are these: primary human coronary artery smooth muscle cells; actives raise or lower the signal.

Read-out in assay [5]: Low-density lipoprotein receptor (LDLR), LDLR (gene 3949)
The assay can be described thus: BSK_CASM3C_LDLR: BioMAP Diversity Plus: CASM3C Assay for Low-density lipoprotein receptor (LDLR) Biomarker Activity (AID 2283045; active means hit-call score of the fitted dose curve at least 0.9, where 1 is the maximum; inactive means score below 0.9;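 further: LDLR protein level on the cell surface quantified by ELISA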). The conditions noted are these: primary human coronary artery smooth muscle cells; actives raise or lower the signal.

Read-out in assay [6]: serum amyloid A (SAA), SAA1 (gene 6288)
The assay can be described thus: BSK_CASM3C_SAA: BioMAP Diversity Plus: CASM3C Assay for serum amyloid A (SAA) Biomarker Activity (AID 2283049; active means hit-call score of the fitted dose curve at least 0.9, where 1 is the maximum; inactive means score below 0.9;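 further: SAA protein level quantified by ELISA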). The conditions noted are these: primary human coronary artery smooth muscle cells; actives raise or lower the signal.

Read-out in assay [7]: Interferon-gamma inducible Protein 10 (IP10), CXCL10 (gene 3627)
The assay can be described thus: BSK_hDFCGF_IP10: BioMAP Diversity Plus: hDFCGF Assay for Interferon-gamma inducible Protein 10 (IP10) Biomarker Activity (AID 2283053; active means hit-call score of the fitted dose curve at least 0.9, where 1 is the maximum; inactive means score below 0.9). The conditions noted are these: primary human foreskin fibroblasts; actives raise or lower the signal. The method in brief:
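Chemical-treated human skin fibroblasts (primary) were sampled at 24 h for IP-10 by ELISA. Both increases and decreases relative to DMSO were scored.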

Read-out in assay [8]: Vascular cell adhesion molecule 1 (VCAM1), VCAM1 (gene 7412)
The assay can be described thus: BSK_CASM3C_VCAM1: BioMAP Diversity Plus: CASM3C Assay for Vascular cell adhesion molecule 1 (VCAM1) Biomarker Activity (AID 2283055; active means hit-call score of the fitted dose curve at least 0.9, where 1 is the maximum; inactive means score below 0.9;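 further: VCAM-1 protein level quantified by ELISA on the cells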). The note with it: primary human coronary artery smooth muscle cells; actives raise or lower the signal.

Read-out in assay [9]: Macrophage colony-stimulating factor (MCSF), CSF1 (gene 1435)
As to the kind of experiment: BSK_hDFCGF_MCSF: BioMAP Diversity Plus: hDFCGF Assay for Macrophage colony-stimulating factor (MCSF) Biomarker Activity (AID 2283060; active means hit-call score of the fitted dose curve at least 0.9, where 1 is the maximum; inactive means score below 0.9). The conditions noted are these: AC50: primary human foreskin fibroblasts, actives raise or lower the signal unless noted; outcome: primary human foreskin fibroblasts, actives raise or lower the signal unless noted. The method in brief:
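ELISA read-out of M-CSF in human dermal foreskin fibroblast cultures, 24 h after chemical dosing; gain or loss of signal fitted bidirectionally relative to DMSO baseline.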

Assay [10] in a line: ATG_ERE_CIS: Attagene CIS-FACTORIAL HepG2 Assay for Estrogen Response Element (ERE) (AID 2282940; active means hit-call score of the fitted dose curve at least 0.9, where 1 is the maximum; inactive means score below 0.9). The note with it: HepG2 ERE cis-reporter, Attagene RNA transcript; actives raise or lower the signal. The method in brief:
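Measuring endogenous transcription factor output, the assay doses transfected HepG2 cells for 24 hours and quantifies reporter transcripts by fluorescent RT-PCR and capillary electrophoresis, with DMSO as baseline.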

Assay [11] addresses Glucocorticoid receptor (Homo sapiens) (UniProt P04150). As to the kind of experiment: ATG_GR_TRANS: Attagene TRANS-FACTORIAL HepG2 Assay for human Glucocorticoid Receptor (GR) (AID 2282978).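 Further: activators score as hits since higher reporter transcript over DMSO is fitted.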 The conditions noted are these: HepG2 Attagene TRANS GR reporter, mRNA transcription. The method in brief:
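HepG2 cells transiently transfected with multiplexed reporter units in which chimeric NR-GAL4 proteins drive GAL4-UAS reporters; 24 h compound exposure. Reporter mRNA measured by RT-PCR, 6-FAM labelling, HpaI digestion and capillary electrophoresis; gain-of-signal fitted versus DMSO.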

The target of assay [12] is human Retinoic Acid Receptor gamma (RARg), RARG (gene 5916) (UniProt P13631). As to the kind of experiment: ATG_RARg_TRANS: Attagene TRANS-FACTORIAL HepG2 Assay for human Retinoic Acid Receptor gamma (RARg) (AID 2283009). The method in brief:
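Gain-of-signal relative to DMSO is reported from fluorescent capillary electrophoresis of RT-PCR reporter products. These came from HepG2 cells expressing transfected RARg-GAL4 chimeras with UAS reporters, harvested 24 h after dosing.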

Assay [13] deals with Peroxisome proliferator-activated receptor gamma (Homo sapiens) (UniProt P37231). The assay can be described thus: OT_PPARg_PPARgSRC1_0480: Odyssey Thera (OT) 8-hour Protein-Complementation Assay for Peroxisome Proliferator-activated Receptor Gamma / SRC-1 Co-activator (AID 2283387).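 Further: nuclear to cytoplasmic split Venus YFP fluorescence ratio reporting PPARg SRC-1 interaction.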 Summed up: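 Read-out: 488 nm N/C fluorescence ratio from complemented Venus YFP fragments, ≥350 cells per image, gain-of-signal fitted against DMSO baseline. Fusions of PPARg/SRC-1 with IFP1/IFP2 expressed transiently in HEK293T; compounds applied 8 h.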
Chain of Peroxisome proliferator-activated receptor gamma (Homo sapiens) (P37231 whole entry, looked up, the tested form may be a part): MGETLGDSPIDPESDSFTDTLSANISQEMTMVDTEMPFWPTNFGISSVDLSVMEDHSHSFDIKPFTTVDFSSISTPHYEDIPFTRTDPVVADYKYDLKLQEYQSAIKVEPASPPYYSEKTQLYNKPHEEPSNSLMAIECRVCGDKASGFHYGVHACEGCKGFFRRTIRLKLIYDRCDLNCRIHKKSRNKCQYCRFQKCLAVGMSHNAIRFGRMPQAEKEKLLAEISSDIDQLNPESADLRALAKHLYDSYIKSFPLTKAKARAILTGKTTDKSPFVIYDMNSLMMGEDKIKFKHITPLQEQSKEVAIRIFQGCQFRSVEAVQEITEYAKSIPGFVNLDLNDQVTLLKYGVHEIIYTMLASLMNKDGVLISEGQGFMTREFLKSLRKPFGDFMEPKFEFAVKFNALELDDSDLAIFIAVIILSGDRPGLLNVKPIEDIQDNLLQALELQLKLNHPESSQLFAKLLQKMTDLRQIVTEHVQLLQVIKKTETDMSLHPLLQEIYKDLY

Assay [14] in a line: ACEA_AR_agonist_AUC_viability: ACEA Biosciences xCELLigence Real-Time Cell Analysis on Androgen Receptor Agonism for Viability (AID 2283775). The method in brief:
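Viability endpoint from xCELLigence impedance in 22Rv1 prostate cells at 80 h. Eight-point series, 100 uM maximum final.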

Assay [15] is described as follows: ACEA_AR_antagonist_AUC_viability: ACEA Biosciences xCELLigence Real-Time Cell Analysis on Androgen Receptor Antagonism for Viability (AID 2283776).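 Further: 22Rv1 human prostate cancer cells growing on impedance electrode plates; area under impedance growth curve at 80 h after dosing as viability; hits lower the growth signal relative to DMSO meaning cytotoxicity.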 Summed up:
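Real-time electrical impedance tracks 22Rv1 proliferation after continuous compound exposure (top 100 uM final, 1:4 steps, 8 concentrations). The 80 h area-under-curve serves as the cytotoxicity readout relative to DMSO.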

The target of assay [16] is Estrogen receptor beta (Homo sapiens) (UniProt Q92731). The assay can be described thus: OT_ER_ERbERb_0480: Odyssey Thera (OT) 8-hour HEK293T Protein-Complementation Assay for Estrogen Receptor-beta/-beta Homodimer (AID 2283357).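 Further: active means signal gain over DMSO baseline.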 Summed up:
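Homodimerization of ER-beta LBD measured by protein-fragment complementation in HEK293T; 8 h dosing; fixed, Draq5 counterstain; fluorescence intensity gain over DMSO baseline, positive fitting direction; laser scanning cytometry.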

The target is the same in assay [17]. The assay can be described thus: OT_ER_ERbERb_1440: Odyssey Thera (OT) 24-hour HEK293T Protein-Complementation Assay for Estrogen Receptor-beta/-beta Homodimer (AID 2283380).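 Further: scored as signal increase over DMSO baseline for both agonists and antagonists.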 Summed up: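 HEK293T cells stably expressing ER beta LBD (aa 310-547) homodimer fragment-complementation reporter, dosed 24 h. Cells formaldehyde-fixed, Draq5-stained; gain in nuclear (agonist) or nuclear plus cytoplasmic (antagonist) fluorescence versus DMSO read by laser scanning cytometry.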

Assay [18] addresses Retinoic acid receptor RXR-alpha (Homo sapiens) (UniProt P19793). The assay can be described thus: OT_NURR1_NURR1RXRa_1440: Odyssey Thera (OT) 24-hour HEK293T Protein Complementation Assay for Nurr1/retinoid X receptor (RXR) (AID 2283386). The method in brief: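 Cell-based binding reporter: HEK293T cells, 24 h exposure, fluorescence-detected fragment complementation, DMSO as baseline.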

The target in assay [19] is Peroxisome proliferator-activated receptor gamma (Homo sapiens) (UniProt P37231). As to the kind of experiment: OT_PPARg_PPARgSRC1_1440: Odyssey Thera (OT) 24-hour Protein-Complementation Assay for Peroxisome Proliferator-activated Receptor Gamma/ SRC-1 Co-activator (AID 2283388).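 Further: nuclear to cytoplasmic ratio of reconstituted Venus YFP fluorescence in fixed imaged cells.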 Summed up: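 Readout: nuclear-to-cytoplasmic 488 nm fluorescence ratio, ≥350 cells per image, 8 images per well, after 24 h compound exposure of HEK293T expressing PPARg/SRC-1 split-YFP fusions. Activity fitted in positive direction against DMSO.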

For assay [20], the target named is human Vitamin D Receptor (VDR), VDR (gene 7421) (UniProt P11473). The assay can be described thus: ATG_VDR_TRANS: Attagene TRANS-FACTORIAL HepG2 Assay for human Vitamin D Receptor (VDR) (AID 2283022). The method in brief:
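RT-PCR/capillary electrophoresis read-out of reporter mRNA induction in transiently transfected HepG2; 24 h dosing; chimeric NR-Gal4 (TRANS format); gain-of-signal fit against DMSO baseline.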

Chain of Retinoic acid receptor RXR-alpha (Homo sapiens) (P19793 whole entry, looked up, the tested form may be a part): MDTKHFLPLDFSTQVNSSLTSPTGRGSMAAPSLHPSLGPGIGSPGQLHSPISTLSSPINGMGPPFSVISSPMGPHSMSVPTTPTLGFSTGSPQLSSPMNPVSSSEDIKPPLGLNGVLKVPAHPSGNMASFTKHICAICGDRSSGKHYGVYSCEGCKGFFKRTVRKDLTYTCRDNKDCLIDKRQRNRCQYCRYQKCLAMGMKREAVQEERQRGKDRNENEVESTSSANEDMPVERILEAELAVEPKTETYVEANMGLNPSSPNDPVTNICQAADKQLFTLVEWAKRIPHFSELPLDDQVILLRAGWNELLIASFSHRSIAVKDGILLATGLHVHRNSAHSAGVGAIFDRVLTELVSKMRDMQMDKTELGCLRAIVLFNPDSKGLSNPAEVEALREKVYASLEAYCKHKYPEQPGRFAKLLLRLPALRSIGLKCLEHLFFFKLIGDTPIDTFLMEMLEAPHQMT
Chain of human Vitamin D Receptor (VDR), VDR (gene 7421) (P11473 whole entry, looked up, the tested form may be a part): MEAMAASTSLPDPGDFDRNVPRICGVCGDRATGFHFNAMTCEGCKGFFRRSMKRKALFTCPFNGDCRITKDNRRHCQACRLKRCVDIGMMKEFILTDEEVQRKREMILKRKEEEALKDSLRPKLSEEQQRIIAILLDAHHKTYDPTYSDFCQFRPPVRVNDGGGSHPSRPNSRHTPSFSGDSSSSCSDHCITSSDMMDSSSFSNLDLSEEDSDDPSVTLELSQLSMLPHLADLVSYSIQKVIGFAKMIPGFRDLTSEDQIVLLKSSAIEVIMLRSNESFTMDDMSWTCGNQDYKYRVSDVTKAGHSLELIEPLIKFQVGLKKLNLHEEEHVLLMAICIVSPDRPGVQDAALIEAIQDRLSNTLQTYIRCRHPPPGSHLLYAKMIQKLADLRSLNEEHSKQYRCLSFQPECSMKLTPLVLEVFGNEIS
Chain of Estrogen receptor beta (Homo sapiens) (Q92731 whole entry, looked up, the tested form may be a part): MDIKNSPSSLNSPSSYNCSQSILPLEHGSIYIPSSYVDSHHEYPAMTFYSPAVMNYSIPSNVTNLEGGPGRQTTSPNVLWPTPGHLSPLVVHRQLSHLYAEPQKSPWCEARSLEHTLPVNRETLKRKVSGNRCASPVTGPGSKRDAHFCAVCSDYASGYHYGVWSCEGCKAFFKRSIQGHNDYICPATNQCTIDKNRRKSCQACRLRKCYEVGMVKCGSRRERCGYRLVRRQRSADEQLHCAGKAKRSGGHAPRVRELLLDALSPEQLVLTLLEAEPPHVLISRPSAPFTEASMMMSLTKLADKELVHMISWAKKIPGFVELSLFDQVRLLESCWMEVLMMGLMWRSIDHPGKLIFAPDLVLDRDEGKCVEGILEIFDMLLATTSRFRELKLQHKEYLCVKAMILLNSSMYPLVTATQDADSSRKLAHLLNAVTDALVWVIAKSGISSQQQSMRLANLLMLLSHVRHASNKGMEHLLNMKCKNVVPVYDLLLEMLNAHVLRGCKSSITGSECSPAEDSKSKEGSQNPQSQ
Chain of Steroid hormone receptor ERR1 (Homo sapiens) (P11474 whole entry, looked up, the tested form may be a part): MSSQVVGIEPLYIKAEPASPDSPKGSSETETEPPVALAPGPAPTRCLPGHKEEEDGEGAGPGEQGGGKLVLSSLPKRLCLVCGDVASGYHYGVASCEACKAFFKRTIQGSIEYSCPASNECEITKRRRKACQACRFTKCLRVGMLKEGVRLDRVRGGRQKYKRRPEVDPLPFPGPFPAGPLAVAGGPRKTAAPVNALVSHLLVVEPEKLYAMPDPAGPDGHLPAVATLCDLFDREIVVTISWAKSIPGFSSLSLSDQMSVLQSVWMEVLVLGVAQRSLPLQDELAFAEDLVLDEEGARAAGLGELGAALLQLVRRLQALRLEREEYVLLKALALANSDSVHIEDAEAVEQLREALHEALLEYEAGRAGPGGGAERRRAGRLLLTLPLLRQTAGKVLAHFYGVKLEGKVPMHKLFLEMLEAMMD
Chain of Glucocorticoid receptor (Homo sapiens) (P04150 whole entry, looked up, the tested form may be a part): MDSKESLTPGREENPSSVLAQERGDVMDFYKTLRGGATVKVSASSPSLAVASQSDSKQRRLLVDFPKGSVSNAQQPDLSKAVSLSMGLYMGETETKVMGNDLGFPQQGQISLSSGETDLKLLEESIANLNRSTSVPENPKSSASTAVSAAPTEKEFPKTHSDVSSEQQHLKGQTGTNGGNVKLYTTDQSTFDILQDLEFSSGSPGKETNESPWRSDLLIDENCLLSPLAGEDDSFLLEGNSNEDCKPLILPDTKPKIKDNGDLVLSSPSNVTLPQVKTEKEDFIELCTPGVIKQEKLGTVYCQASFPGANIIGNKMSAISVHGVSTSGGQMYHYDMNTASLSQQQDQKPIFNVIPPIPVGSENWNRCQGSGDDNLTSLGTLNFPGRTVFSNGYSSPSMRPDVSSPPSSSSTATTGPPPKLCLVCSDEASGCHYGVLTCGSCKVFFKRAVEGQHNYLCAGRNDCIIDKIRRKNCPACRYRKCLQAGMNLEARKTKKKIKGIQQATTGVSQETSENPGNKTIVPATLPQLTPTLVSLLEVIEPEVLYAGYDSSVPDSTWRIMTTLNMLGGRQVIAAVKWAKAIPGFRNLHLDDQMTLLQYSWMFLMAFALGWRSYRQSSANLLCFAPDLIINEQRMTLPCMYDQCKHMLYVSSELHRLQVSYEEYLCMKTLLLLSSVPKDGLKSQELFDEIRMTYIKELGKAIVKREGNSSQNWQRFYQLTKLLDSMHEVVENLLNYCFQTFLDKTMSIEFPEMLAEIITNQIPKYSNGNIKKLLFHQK
Chain of human Retinoic Acid Receptor gamma (RARg), RARG (gene 5916) (P13631 whole entry, looked up, the tested form may be a part): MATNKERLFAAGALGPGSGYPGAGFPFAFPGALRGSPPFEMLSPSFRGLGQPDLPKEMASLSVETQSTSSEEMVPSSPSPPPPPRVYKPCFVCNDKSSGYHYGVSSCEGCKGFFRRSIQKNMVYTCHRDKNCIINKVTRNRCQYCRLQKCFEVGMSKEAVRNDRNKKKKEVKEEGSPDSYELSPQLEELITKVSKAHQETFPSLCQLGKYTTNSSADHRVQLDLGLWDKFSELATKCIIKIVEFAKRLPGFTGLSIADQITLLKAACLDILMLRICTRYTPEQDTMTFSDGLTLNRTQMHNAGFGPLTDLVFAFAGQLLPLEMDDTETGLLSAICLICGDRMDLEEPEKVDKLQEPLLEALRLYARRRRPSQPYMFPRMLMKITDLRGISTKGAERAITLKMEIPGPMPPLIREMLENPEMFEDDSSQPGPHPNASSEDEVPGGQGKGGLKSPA

Consider `O=C(O)Cc1c[nH]c2ccccc12`, for which the molecule was classed as inactive in [1] and in [2].
`CCCCCCCCCC/C=C/C1CC(=O)OC1=O` (centres undefined): the result in assay [3], in assay [4], in [5], in assay [6], in [7] and in assay [8] was inactive. The result in assay [9] was inactive.
On to `COC(OC)C(C)c1ccccc1` (centres undefined), for which the molecule was classed as inactive in assay [10].
In the case of `CCCCCC1CCCC(=O)O1` (centres undefined), the outcome in [1], in assay [11] and in [12] was inactive.
`O=S(=O)(O)c1cccc2ccccc12`: the outcome in [1], in assay [13], in [14] and in assay [15] was inactive.
Regarding `CC(=O)c1nccs1`, the AC50 – broadly, the midpoint of the concentration-response curve, whichever way the signal moves – in [10] is 4.94 µM (active). The molecule was called inactive in assay [11].
Turning to `O=[N+]([O-])c1ccccc1C(F)(F)F`, the call in assay [10], in assay [1] and in [12] was inactive.
As to `O=C(CC(C(=O)OC1CCCCC1)S(=O)(=O)O)OC1CCCCC1` (centres undefined), the result in assay [16], in assay [17], in assay [18], in [13], in assay [19] and in [14] was inactive. The molecule was called inactive in assay [15].
On to `CO[Si](CCCNCCN)(OC)OC`, for which the molecule was classed as inactive in [16], in assay [17], in assay [13], in [19] and in assay [15].
Consider `CNC(=C[N+](=O)[O-])NCCSCc1csc(CN(C)C)n1`, for which the result in [2] was inactive.
Regarding `Oc1cccc2ccccc12`, the outcome in [3], in assay [4], in assay [5], in assay [6], in assay [7] and in assay [8] was inactive. Besides, the outcome in assay [9], in assay [18], in [14], in assay [15] and in assay [2] was inactive. Also, the results for the concentration at half-maximal activity (AC50) in assay [16] and in [17] were 39.1 µM (active) and 49.2 µM (active), respectively.
On to `O=[N+]([O-])c1ccc2nc[nH]c2c1`, for which the outcome in assay [10] was inactive.
On to `NCc1ccccc1`, for which the call in assay [1] and in [2] was inactive.
For `c1cc[c]([Bi]([c]2ccccc2)[c]2ccccc2)cc1`, the AC50 in assay [10] is 6.83 µM (active).
Turning to `CCCCCC[C@@H](O)C/C=C\CCCCCCCC(=O)O`, the call in [11], in assay [16], in assay [17], in assay [18], in assay [13] and in assay [19] was inactive. The call in assay [14], in [15] and in assay [2] was inactive.
`COc1cccc(OC)c1C(=O)O`: the molecule was classed as inactive in [20].
`CCCc1c(OCCCCc2nn[nH]n2)ccc(C(C)=O)c1O`: the molecule was called inactive in assay [10] and in [2].
Consider `CC/C=C\CCO`, for which the molecule was classed as inactive in assay [16], in assay [17], in [18], in assay [15] and in [2].
In the case of `c1ccc2c(c1)Oc1ccccc1S2`, in [10], the half-maximal activity concentration (AC50) is 63.7 µM (active). Further, the call in [11] and in assay [20] was inactive.
For the molecule `CC[N+](CC)(CC(=O)Nc1c(C)cccc1C)Cc1ccccc1`, the result in assay [3], in [4], in assay [5], in assay [6], in [7] and in [8] was inactive. For the same molecule, the result in [9], in assay [18], in [13] and in assay [19] was inactive.
For the molecule `CC[N+](CC)(CC(=O)Nc1c(C)cccc1C)Cc1ccccc1` (tested in a mixture with another compound), the result in assay [3], in assay [4], in assay [5], in [6], in assay [7] and in [8] was inactive. Besides, the outcome in assay [9], in [18], in assay [13], in assay [19], in assay [14] and in [15] was inactive. The outcome in assay [2] was inactive. Further, the half-maximal activity concentration (AC50) in assay [4] is 5.41 µM (active); in assay [5] it was 0.591 µM (active).
As for `O=C(O)/C=C/C(=O)O`, the molecule was classed as inactive in [11], in assay [20], in assay [16], in assay [17], in assay [14] and in assay [15]. Besides, the outcome in assay [2] was inactive.
